This passage reports inhibition results from PubChem BioAssay.

For test [1], the target named is Nuclear receptor coactivator 3 (Homo sapiens) (UniProt Q9Y6Q9). Description: SRC3 coactivator transcriptional activity inhibitors, confirmation, cell-based, luminescence, quadruplicate (AID 588792).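 Note: 0% = DMSO treated cells and 100% = gossypol at 36 µM.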 As to conditions: HEK293 GAL4-SRC3 luciferase reporter, at 3.6 µM, active compounds read high.
For test [2], the system named is transactivating tegument protein VP16 (Human herpesvirus 1), Gal4-VP16 luciferase reporter. Description: VP16 transactivation inhibitors, counter-screen for SRC3 inhibitor project, cell-based, luminescence, high throughput (AID 588794; in the data active = inhibition above about 30%). The conditions noted are these: mammalian cells, VP16-driven luciferase reporter luminescence; at 3.6 µM; active compounds read high.
In test [3] the target is Nuclear receptor coactivator 1 (Homo sapiens) (UniProt Q15788). Description: SRC1 coactivator transcriptional activity inhibitors, confirmation, cell-based, luminescence, quadruplicate (AID 588820;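 active = mean inhibition above 46.68%, the untreated control wells mean plus 3 SD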;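 note: 0% = DMSO wells and 100% = gossypol 36 µM treated wells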). The conditions noted are these: HEK293 GAL4-SRC1 luciferase reporter, at 3.6 µM, active compounds read high. (Reporter assays use an easily measured gene product as a stand-in for the process of interest.)
Nuclear receptor coactivator 1 (Homo sapiens), sequence (Q15788 whole entry, looked up, the tested form may be a part): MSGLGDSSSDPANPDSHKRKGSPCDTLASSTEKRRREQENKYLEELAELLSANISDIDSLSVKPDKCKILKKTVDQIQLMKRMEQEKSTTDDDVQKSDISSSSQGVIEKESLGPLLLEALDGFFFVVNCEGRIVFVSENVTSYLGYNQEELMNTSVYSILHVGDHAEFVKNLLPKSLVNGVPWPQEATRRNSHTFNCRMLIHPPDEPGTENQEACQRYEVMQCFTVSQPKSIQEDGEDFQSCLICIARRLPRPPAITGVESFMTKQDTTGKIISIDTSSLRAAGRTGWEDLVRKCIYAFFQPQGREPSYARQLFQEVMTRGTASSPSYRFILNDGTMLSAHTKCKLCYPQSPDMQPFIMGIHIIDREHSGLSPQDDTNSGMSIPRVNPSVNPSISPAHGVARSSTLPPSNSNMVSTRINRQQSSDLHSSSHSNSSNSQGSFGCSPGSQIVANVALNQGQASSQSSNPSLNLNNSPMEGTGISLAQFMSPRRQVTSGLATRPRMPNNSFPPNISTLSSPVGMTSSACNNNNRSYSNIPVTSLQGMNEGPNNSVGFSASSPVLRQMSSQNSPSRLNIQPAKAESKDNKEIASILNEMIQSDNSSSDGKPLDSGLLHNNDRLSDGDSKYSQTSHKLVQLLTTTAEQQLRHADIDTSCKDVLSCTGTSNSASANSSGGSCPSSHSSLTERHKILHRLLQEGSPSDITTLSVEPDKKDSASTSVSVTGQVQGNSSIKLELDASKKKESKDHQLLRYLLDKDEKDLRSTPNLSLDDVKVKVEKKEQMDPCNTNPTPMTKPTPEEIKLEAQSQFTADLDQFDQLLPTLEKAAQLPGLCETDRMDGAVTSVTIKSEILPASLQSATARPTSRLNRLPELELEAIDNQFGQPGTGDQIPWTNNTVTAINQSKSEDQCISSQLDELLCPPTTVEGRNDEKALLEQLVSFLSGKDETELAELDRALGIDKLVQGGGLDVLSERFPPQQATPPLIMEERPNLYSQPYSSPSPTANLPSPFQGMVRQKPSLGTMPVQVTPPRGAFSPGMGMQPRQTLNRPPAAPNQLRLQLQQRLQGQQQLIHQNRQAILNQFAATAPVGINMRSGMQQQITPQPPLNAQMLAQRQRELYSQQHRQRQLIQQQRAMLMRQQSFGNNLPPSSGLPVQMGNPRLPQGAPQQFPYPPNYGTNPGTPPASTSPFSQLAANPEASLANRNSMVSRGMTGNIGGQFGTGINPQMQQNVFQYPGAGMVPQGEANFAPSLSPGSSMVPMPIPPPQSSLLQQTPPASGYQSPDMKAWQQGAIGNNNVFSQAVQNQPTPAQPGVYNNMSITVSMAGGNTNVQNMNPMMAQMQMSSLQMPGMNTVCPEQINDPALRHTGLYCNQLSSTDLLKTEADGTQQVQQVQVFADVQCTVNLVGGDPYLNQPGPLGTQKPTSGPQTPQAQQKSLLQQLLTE

The nature of test [4]: VP16 transactivation inhibitors, counter-screen for SRC1 inhibitor project, cell-based, luminescence, high throughput (AID 588824; in the data active = inhibition above about 25%). The conditions noted are these: cell-based VP16 transactivation luciferase luminescence; at 3.6 µM; active compounds read high. Background: Counterscreens check selectivity or assay interference.
A short description of test [5]: StAR promoter reporter inhibitors, counter-screen for LRH-1 inverse agonist project, cell-based, luminescence, high throughput (AID 651611; in the data active = inhibition above about 28%). As to conditions: StAR promoter luciferase reporter counterscreen, at 3.6 µM, active compounds read high.
For test [6], the target named is Nuclear receptor subfamily 5 group A member 2 (Homo sapiens) (UniProt O00482). Description: LRH-1 (NR5A2) inverse agonists, retest, confirmation, cell-based, luminescence (AID 651613; in the data active = inhibition above about 42%;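 note: HEK293T cells co-transfected with LRH-1 and StAR promoter luciferase reporter; 0% = vehicle wells and 100% = parental cells lacking receptor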). The conditions noted are these: cell-based LRH-1 luciferase reporter, inverse agonism; at 3.6 µM; active compounds read high.
Nuclear receptor subfamily 5 group A member 2 (Homo sapiens), sequence (O00482 whole entry, looked up): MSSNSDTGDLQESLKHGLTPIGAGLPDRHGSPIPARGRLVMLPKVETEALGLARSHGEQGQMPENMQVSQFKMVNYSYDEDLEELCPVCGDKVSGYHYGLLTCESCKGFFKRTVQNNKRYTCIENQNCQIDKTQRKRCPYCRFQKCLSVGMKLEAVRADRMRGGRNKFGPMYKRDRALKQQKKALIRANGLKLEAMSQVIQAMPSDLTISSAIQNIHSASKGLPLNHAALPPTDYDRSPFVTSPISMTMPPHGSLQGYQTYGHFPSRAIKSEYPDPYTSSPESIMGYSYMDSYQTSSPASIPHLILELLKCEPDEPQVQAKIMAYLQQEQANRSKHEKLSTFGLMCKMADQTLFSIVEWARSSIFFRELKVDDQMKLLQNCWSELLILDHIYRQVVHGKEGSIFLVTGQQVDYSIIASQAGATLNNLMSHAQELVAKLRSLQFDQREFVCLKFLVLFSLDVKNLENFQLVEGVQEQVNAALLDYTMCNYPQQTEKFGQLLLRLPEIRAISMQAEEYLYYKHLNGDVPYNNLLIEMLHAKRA
Test [7] deals with Steroidogenic factor 1 (Homo sapiens) (UniProt Q13285). Description: SF1 (NR5A1) inverse agonists, counter-screen for LRH-1 inverse agonist project, cell-based, luminescence, high throughput (AID 651614; in the data active = inhibition above about 44%;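 note: cells cotransfected with StAR promoter reporter and SF1 expression vector; 0% = vehicle on cells with receptor and 100% = vehicle on cells lacking receptor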). As to conditions: cell-based SF1 luciferase reporter, at 3.6 µM, active compounds read high.
Steroidogenic factor 1 (Homo sapiens), sequence (Q13285 whole entry, looked up, the tested form may be a part): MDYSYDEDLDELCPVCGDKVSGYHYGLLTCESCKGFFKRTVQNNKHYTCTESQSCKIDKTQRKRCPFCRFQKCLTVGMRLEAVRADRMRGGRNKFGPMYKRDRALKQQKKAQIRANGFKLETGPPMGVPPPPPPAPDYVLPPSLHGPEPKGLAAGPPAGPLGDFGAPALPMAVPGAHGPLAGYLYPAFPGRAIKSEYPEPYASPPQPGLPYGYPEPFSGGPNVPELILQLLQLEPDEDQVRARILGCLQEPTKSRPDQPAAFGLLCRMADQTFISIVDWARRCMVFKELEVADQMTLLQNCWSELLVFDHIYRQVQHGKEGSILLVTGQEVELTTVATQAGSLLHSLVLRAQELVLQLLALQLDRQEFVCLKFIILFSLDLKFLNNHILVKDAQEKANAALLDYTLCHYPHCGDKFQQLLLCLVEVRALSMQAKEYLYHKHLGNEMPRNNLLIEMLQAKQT
The nature of test [8]: VP16 transactivation reporter inhibitors, counter-screen for LRH-1 inverse agonist project, cell-based, luminescence, high throughput (AID 651615; in the data active = inhibition above about 33%). As to conditions: Gal4-VP16 luciferase reporter cells, at 3.6 µM, active compounds read high.

Active and inactive are the calls of the source.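 Rule for the calls, unless noted: active = mean inhibition over 43.08%, the solvent-only control mean plus 3 SD; inactive = the rest.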

Nuclear receptor coactivator 3 (Homo sapiens), sequence (Q9Y6Q9 whole entry, looked up, the tested form may be a part): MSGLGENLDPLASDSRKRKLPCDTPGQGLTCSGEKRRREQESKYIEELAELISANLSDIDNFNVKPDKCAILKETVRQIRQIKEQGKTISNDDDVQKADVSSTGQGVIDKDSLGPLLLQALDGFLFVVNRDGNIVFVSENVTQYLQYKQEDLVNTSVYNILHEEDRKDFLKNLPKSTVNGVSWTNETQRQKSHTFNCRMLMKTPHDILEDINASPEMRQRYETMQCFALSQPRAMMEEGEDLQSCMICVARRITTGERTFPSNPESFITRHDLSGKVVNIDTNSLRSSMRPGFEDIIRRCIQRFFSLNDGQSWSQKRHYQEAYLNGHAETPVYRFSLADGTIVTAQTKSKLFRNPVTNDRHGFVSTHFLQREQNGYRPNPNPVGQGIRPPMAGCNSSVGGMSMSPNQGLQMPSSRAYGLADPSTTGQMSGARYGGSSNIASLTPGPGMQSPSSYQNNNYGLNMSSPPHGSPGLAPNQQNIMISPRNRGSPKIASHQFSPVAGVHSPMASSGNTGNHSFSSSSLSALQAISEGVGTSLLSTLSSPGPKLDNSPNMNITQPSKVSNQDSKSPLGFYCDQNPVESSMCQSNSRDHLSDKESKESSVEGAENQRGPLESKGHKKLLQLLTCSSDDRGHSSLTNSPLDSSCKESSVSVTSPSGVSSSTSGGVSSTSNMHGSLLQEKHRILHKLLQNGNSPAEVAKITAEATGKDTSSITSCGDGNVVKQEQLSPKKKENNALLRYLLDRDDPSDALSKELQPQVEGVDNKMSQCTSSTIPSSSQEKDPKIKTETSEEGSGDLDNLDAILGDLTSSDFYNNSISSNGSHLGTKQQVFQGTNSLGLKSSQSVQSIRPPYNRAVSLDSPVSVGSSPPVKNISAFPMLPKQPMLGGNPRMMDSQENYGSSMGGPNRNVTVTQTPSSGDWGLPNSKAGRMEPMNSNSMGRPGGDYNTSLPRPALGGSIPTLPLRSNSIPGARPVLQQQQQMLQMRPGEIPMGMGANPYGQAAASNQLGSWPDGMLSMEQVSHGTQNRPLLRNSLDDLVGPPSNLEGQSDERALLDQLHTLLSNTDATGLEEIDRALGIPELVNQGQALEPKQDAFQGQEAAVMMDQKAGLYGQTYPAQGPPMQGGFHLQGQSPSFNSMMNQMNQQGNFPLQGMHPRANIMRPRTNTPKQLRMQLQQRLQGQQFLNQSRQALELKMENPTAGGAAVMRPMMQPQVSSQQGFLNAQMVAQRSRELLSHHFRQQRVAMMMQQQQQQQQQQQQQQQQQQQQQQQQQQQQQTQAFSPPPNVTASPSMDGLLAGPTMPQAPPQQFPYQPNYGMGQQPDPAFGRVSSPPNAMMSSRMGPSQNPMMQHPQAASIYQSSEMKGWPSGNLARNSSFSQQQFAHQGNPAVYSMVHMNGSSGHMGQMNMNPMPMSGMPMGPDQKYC

As usually defined, the inhibition is the relative decrease from the control value, in per cent. `CCn1cc(/C=C/c2cc[n+](C)cc2)c2ccccc21`: the inhibition in test [1] was 21.5% (inactive); in test [2], 38.4% (active); in test [3], 3.02% (inactive); in test [4], 47.3% (active); in test [5] it was 40.5% (active); in test [6], 65.9% (active). The inhibition is 66.8% (active) in test [7] and 57.1% (active) in test [8].
Take `O=C(NCc1ccccc1)c1cccc(NC(=O)c2ccco2)c1`: the inhibition is 18.4% (inactive) in test [1]; 50.7% (active) in test [2]; 26.9% (inactive) in test [3]; 48.9% (active) in test [4]; 35.5% (active) in test [5]; 51.6% (active) in test [6]. The inhibition in test [7] was 51.1% (active); in test [8] it was 68.5% (active).
Consider `Cc1nc(N)nc(N)c1/C=C/C(C)(C)c1ccc(Cl)cc1`, for which the inhibition in test [1] was 70% (active); in test [2], 29.5% (active); in test [3], 62.2% (active); in test [4], 28.5% (active); in test [5], 78.5% (active); in test [6], 62.7% (active). In addition, the inhibition is 56.5% (active) in test [7] and 28.6% (inactive) in test [8].
Take `COc1ccc(-n2cc(-c3ccc(C)cc3)[n+]3c2SCC3)cc1`: the inhibition in test [1] was 30.8% (inactive); in test [2], 55.1% (active); in test [3], 22.8% (inactive); in test [4], 51% (active); in test [5], 40.9% (active); in test [6], 83.5% (active). Moreover, the inhibition was 75.1% (active) in test [7] and 74.9% (active) in test [8].
In the case of `O=C(Nc1ccc(S(=O)(=O)N2CCCC2)cc1)c1ccc(CN2CCc3ccccc3C2)cc1`, the inhibition in test [1] was 28.1% (inactive); in test [2], 56.4% (active); in test [3] it was 8.79% (inactive); in test [4] it was 56.9% (active); in test [5], 51.4% (active); in test [6] it was 74.5% (active). Further, the inhibition is 75.2% (active) in test [7] and 68.7% (active) in test [8].
As to `CC(C)=CC(O)C/C(C)=C/COc1ccc2ccc(=O)oc2c1` (stereo unspecified), the inhibition in test [1] is 17.4% (inactive); in test [2], 38.5% (active); in test [3] it was 0.43% (inactive); in test [4], 40.6% (active); in test [5], -4.64% (inactive); in test [6], 31.5% (inactive). Besides, the inhibition is 29.2% (inactive) in test [7] and -10.8% (inactive) in test [8].
In the case of `Cc1cc([N+](=O)[O-])nn1Cc1ccc(C(=O)N/N=C/c2ccc(O)cc2O)cc1`, the inhibition in test [1] was 54.5% (active); in test [2] it was 63.4% (active); in test [3], 48.5% (active); in test [4] it was 66.9% (active); in test [5], 80.8% (active); in test [6], 97% (active). Moreover, the inhibition in test [7] was 88.1% (active); in test [8] it was 87.9% (active).
On to `Cc1nn(C(C)(C)C)c(C)c1/C=N/OC(=O)Nc1ccc(Cl)cc1`, for which the inhibition in test [1] is 94% (active); in test [2], 91.8% (active); in test [3] it was 87.3% (active); in test [4], 87.8% (active); in test [5] it was 92.3% (active); in test [6] it was 95.5% (active). In addition, the inhibition in test [7] is 93.6% (active); in test [8], 88.7% (active).
As for `COc1cccc(/C=N/NC(=O)c2ccc(-c3ccccc3)cc2)c1O`, the inhibition in test [1] was 28.9% (inactive); in test [2], 39.8% (active); in test [3] it was 37.3% (inactive); in test [4] it was 40.6% (active); in test [5], 48.9% (active); in test [6], 81% (active). Further, the inhibition in test [7] was 36.4% (inactive); in test [8], 80.1% (active).
In the case of `Cc1cc(C)cc(NS(=O)(=O)c2ccc3c(c2)c(=O)n(C)c(=O)n3C)c1`, the inhibition in test [1] was 55.2% (active); in test [2], 36.5% (active); in test [3], 57.1% (active); in test [4], 38% (active); in test [5], 36.2% (active); in test [6], 54.4% (active). Besides, the values for the inhibition in test [7] and in test [8] were 41.3% (inactive) and 56.9% (active), respectively.
As for `COCCn1c(C)cc(C(=O)COC(=O)c2ccccc2Br)c1C`, the inhibition was 71.7% (active) in test [1]; 57% (active) in test [2]; 46.2% (inactive) in test [3]; 36.7% (active) in test [4]; 57.1% (active) in test [5]; -4.05% (inactive) in test [6]. Also, the results for the inhibition in test [7] and in test [8] were 50.9% (active) and 16.6% (inactive), respectively.
With `COc1ccc(NC(=O)c2sc(=O)n(Cc3cccc(C(F)(F)F)c3)c2C)cc1OC`, the inhibition in test [1] was 24.9% (inactive); in test [2], 57.4% (active); in test [3], 19% (inactive); in test [4], 52.7% (active); in test [5], 46% (active); in test [6], 67.8% (active). The inhibition is 69% (active) in test [7] and 73.9% (active) in test [8].
As to `Cc1cccc(NC(=O)c2cc(Cl)ccc2[N+](=O)[O-])c1`, the inhibition was 42.4% (inactive) in test [1]; 27% (inactive) in test [2]; 17.7% (inactive) in test [3]; 51.4% (active) in test [4]; 44.3% (active) in test [5]; 51% (active) in test [6]. Also, the inhibition in test [7] is 58.4% (active); in test [8], 33.2% (active).
Turning to `COc1ccc(C2=Nn3c([n+](C)c4ccccc43)SC2)cc1`, the inhibition in test [1] is 45.3% (active); in test [2], 68.3% (active); in test [3], 21.8% (inactive); in test [4] it was 66.5% (active); in test [5], 59.1% (active); in test [6] it was 95.7% (active). In addition, the inhibition in test [7] was 86.5% (active); in test [8], 78.7% (active).
Consider `c1ccc(-c2ccc(-c3nc(-c4ccccn4)no3)cc2)cc1`, for which the inhibition was 43.5% (active) in test [1]; 35.9% (active) in test [2]; -28.2% (inactive) in test [3]; 39.4% (active) in test [4]; 42.4% (active) in test [5]; 13.6% (inactive) in test [6]. Besides, the inhibition was 54.8% (active) in test [7] and 30.9% (active) in test [8].
With `NC1=C(Cl)C(=O)c2ccc(S(N)(=O)=O)cc2C1=O`, the inhibition in test [1] was 97.5% (active); in test [2], 93.7% (active); in test [3] it was 82% (active); in test [4], 92.8% (active); in test [5], 89.7% (active); in test [6] it was 106% (active). The inhibition in test [7] is 94% (active); in test [8], 95.8% (active).
As for `Cc1cccc(-n2c(N)c(-c3nc4ccccc4n3C)c3nc4ccccc4nc32)c1`, the inhibition in test [1] is -11.4% (inactive); in test [2], -15% (inactive); in test [3], -14.8% (inactive); in test [4] it was -15.4% (inactive); in test [5] it was 8.3% (inactive); in test [6] it was -11.5% (inactive). In addition, the inhibition was 10.3% (inactive) in test [7] and 1.82% (inactive) in test [8].
